Rows were chosen to be rich in hits. Some 2.5% of all compounds tested hit in one or more screens of this group.
L3MBTL1 block – inhibitors of human L3MBTL1 | AID 485360 | hit rate 0.66% among 230,000 | Potency, µM (top dose mostly 57.1 µM), for inactives: at the highest dose activity, negative = inhibition, usual class: inhibitors | Q9Y468 | AlphaScreen L3MBTL1–H3K9me1 peptide binding; further: potency means the concentration at half of the fitted maximal effect; on the % scale 0 is the no-effect control and ±100 the full control effect; nearly all actives have a fitted effect of over 60% in size
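First, the protein-peptide complex forms for 30 min at room temperature (L3MBTL1 50 nM, biotinylated H3K9me1 peptide 75 nM). Next, compounds are pin-transferred and incubated 30 min. Finally, AlphaScreen beads are added and read after 30 min.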
Pol eta inh-1 – inhibitors of human DNA polymerase eta | Q9Y253 | recombinant Pol eta, fluorescent DNA replication assay | Potency, µM (titrated, usually from 114 µM), for the others: top-dose activity change, negative = inhibition, actives largely listed as inhibitors | hit rate 1.2% among 390,000 | AID 588591; further: potency means the concentration at half of the fitted maximal effect; on the % scale 0 is the no-effect control and ±100 the full control effect
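Pol eta (10 nM) was preincubated with compounds for 15 min at room temperature, after which fluorescent replication substrate (50 nM final) was added to start the reaction. Fluorescence was read kinetically at 0 and 10 min.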
APE1 inh – inhibitors of human APE1 endonuclease. recombinant APE1, TAMRA/BHQ-2 abasic DNA cleavage fluorescence. hit rate 0.35% among 350,000. Potency, µM (highest dose often 65.8 µM), inactives show at the highest dose activity change, negative = inhibition, actives largely listed as inhibitors. P27695;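 further: potency means the concentration at half of the fitted maximal effect; plate controls were vehicle for no effect and reference inhibitor for full effect; nearly all actives have a fitted effect of over 55% in size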
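APE1 at 0.75 nM preincubated 15 min at room temperature with compound. Reaction then started with 50 nM double-stranded THF-abasic substrate labelled with TAMRA/BHQ-2, and 525/598 nm fluorescence read kinetically. Activity taken as third-minus-first read difference, normalized to DMSO and NSC13755 controls.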
Pol kappa inh-1 – DNA polymerase kappa (human) inhibition. Potency, µM (highest dose often 107 µM), for the others: at the highest dose activity, negative = inhibition, actives largely listed as inhibitors. purified Pol kappa, fluorescent DNA synthesis assay, 10 min. hit rate 0.53% among 400,000. AID 588579. Q9UBT6; further: potency means the concentration at half of the fitted maximal effect; on the % scale 0 is the no-effect control and ±100 the full control effect
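Activity was followed as the change in fluorescence between reads at 0 and 10 min after starting the reaction with 50 nM substrate. Beforehand, 10 nM polymerase had been preincubated with compound for 15 min at room temperature.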
Pol beta inh – inhibitors of human DNA polymerase beta. Pol beta primer extension/strand displacement, fluorescence kinetic. Potency, µM (top dose mostly 114 µM), inactives show at the top dose activity change, negative = inhibition, actives largely listed as inhibitors. hit rate 1.3% among 340,000; further: potency means the concentration at half of the fitted maximal effect; on the % scale 0 is the no-effect control and ±100 the full control effect
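Human Pol beta at 10 nM; strand-displacement substrate 50 nM final. Compound exposure 15 min at room temperature before start, reaction 10 min at room temperature.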
Pol iota inh – DNA polymerase iota (human) inhibition | Pol iota fluorescent replication assay, 10 min | Q9UNA4 | AID 588590 | hit rate 1% among 390,000 | Potency, µM (highest dose often 115 µM), for the others: top-dose activity, negative = inhibition, most hits filed as inhibitors; further: potency means the concentration at half of the fitted maximal effect
Target sequence (Q9UNA4 whole entry, looked up): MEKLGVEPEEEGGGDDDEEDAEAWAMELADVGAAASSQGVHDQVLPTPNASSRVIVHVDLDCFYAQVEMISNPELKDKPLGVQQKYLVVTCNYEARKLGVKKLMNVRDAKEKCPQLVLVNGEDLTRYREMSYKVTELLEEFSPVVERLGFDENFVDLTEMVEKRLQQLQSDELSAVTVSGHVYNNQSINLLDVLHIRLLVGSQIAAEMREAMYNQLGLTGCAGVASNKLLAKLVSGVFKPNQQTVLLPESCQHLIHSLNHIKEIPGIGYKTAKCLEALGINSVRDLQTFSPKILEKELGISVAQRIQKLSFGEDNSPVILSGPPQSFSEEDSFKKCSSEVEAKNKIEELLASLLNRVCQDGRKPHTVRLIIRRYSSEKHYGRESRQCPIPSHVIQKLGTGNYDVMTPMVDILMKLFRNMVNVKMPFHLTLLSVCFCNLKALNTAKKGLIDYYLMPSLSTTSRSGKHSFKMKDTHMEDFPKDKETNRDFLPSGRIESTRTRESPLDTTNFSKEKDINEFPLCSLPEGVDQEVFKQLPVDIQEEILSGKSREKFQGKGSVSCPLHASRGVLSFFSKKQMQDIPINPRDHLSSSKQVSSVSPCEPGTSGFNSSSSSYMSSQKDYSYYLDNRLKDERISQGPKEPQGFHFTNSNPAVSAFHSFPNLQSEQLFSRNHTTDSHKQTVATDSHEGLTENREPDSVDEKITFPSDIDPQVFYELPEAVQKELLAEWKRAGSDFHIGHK
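Pol iota at 10 nM preincubated 15 min with compounds at room temperature; reaction started with fluorescent substrate, 50 nM final. Fluorescence read kinetically at 0 and 10 min; buffer-only wells as negative control.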
GALK confirm – confirmation of human galactokinase (GALK) inhibitors; shares compounds with Pol eta inh-1; Potency, µM (top dose mostly 115 µM), for the others: at the top dose activity, negative = inhibition, most hits filed as inhibitors; hit rate 70% among 150; purified GALK, Kinase-Glo ATP depletion luminescence; AID 2015
GALK redox cs – generates H2O2 by redox cycling, flagging GALK artifacts; shares compounds with Pol eta inh-1; Potency, µM (titrated, usually from 115 µM), without a hit: at the top dose activity change, negative = H2O2 signal, usual class: inhibitors; AID 2035; Phenol red-HRP H2O2 redox cycling, absorbance 600 nm; hit rate 40% among 150
HEK293 tox – counter-screen for GALK inhibitors: HEK293 cell cytotoxicity | HEK-293 viability, ATP luminescence (CellTiter-Glo), 24/48 h | hit rate 10% among 170 | Potency, µM (highest dose often 46.1 µM), inactives show top-dose activity change, negative = cytotoxicity, most hits filed as inhibitors | shares compounds with Pol eta inh-1; further: potency means the concentration at half of the fitted maximal effect; on the % scale 0 is the no-effect control and ±100 the full control effect
Pol kappa inh-2 – confirmation of human DNA polymerase kappa inhibitors. hit rate 76% among 920. purified Pol-kappa, fluorescent strand-displacement substrate. Potency, µM, hits mostly inhibitors. shares compounds with Pol eta inh-1. AID 720501; further: potency means the concentration at half of the fitted maximal effect
Pol eta inh-2 – confirmation of human DNA polymerase eta inhibitors; shares compounds with Pol eta inh-1; Pol eta primer extension, TAMRA/BHQ fluorescence, 10 min; Potency, µM, most hits filed as inhibitors; hit rate 64% among 2,600; further: potency means the concentration at half of the fitted maximal effect
* = called active by the depositor; ? = inconclusive; / = no result given; [ ] = dose if it differs, or a comment. The call rests on the fitted dose curve; in most records, active means well fitted curve in the direction sought with a large enough effect; inconclusive means small, poorly fitted or top-dose-only effect, or another doubt; inactive means no such curve, though single readings can be large; an effect the other way counts as inactive or inconclusive.

SMILES	L3MBTL1 block	Pol eta inh-1	APE1 inh	Pol kappa inh-1	Pol beta inh	Pol iota inh	Pol eta inh-2	others
Nc1cccc2cccc([N+](=O)[O-])c12	/	-20%	/	-22%	/	5%	/
CC1(C)CC[C@]2(C(=O)O)CC[C@]3(C)C(=CC[C@@H]4[C@@]5(C)CC[C@H](O[C@@H]6O[C@H](C(=O)O)[C@@H](O)[C@H](O[C@@H]7OC[C@H](O)[C@H](O)[C@H]7O)[C@H]6O)C(C)(C)[C@@H]5CC[C@]43C)[C@@H]2C1	-1%	50µM*	28%	?	/	?	/	Pol kappa inh-2=?
CC[C@H](C)/C=C(C)/C=C/C1=CC2=CC(=O)[C@]3(C)OC(=O)[C@@H](C(C)=O)[C@@H]3C2=CO1	-7%	25µM*	-2%	79µM*	35µM*	22µM*	?
CCC(NS(=O)(=O)c1ccc2c(c1)Cc1cc(S(=O)(=O)NC(CC)C(=O)O)ccc1-2)C(=O)O (stereo not drawn)	12%	-10%	-2%	-9%	11%	-1%	/
Nc1ccc(C(=O)O)cc1S(=O)(=O)O	9%	-15%	5%	3%	-2%	-25%	/
O=C(Nc1ccc2[nH]c(=O)[nH]c2c1)c1ccc([N+](=O)[O-])o1	-21%	56µM*	-25%	-13%	/	?	?	Pol kappa inh-2=?
Cc1cccc(-c2cc(=O)c3cc(Br)ccc3o2)c1	/	/	-3%	-12%[19.4 µM]	/	/	/
O=C(CNC(=O)c1ccccc1)OCC(=O)c1ccc2ccccc2c1	/	/	/	-1%	/	6%	/
COc1ccc(CNC(=O)CCS(=O)(=O)c2ccc(Br)cc2)cc1	/	?	-17%	?	-30%	?	76*
Cc1ccccc1CCNC(=O)c1cc2cc(S(=O)(=O)N3CCCCC3)ccc2n1C	/	-17%	/	-18%[60.1 µM]	3%	5%	/
CC(C)n1cc(/C=C2/SC(=O)N(CC(=O)N3CCCC3)C2=O)c2ccccc21	30%	-9%	-2%	9%	40%	-20%	/
COc1cc(OC)cc(C(=O)NN(CCC#N)C2=NS(=O)(=O)c3ccccc32)c1	/	-5%	21%	-3%	1%	118%	/
COC(=O)c1sc(-c2ccccc2)cc1NC(=O)C1CC1	/	?	?	0%	-17%	71%	/
C/C=C\C=C/C(=O)Nc1cccc(C2=NOC3(C2)C[C@@H](C(N)=O)N(C(=O)C2(C)CC2)C3)c1 (stereo partly drawn)	/	?	-1%	-13%	29%	45µM*	67*
CCc1nc2ccc(C(=O)Nc3ccc(NC(C)=O)cc3)cc2nc1CC	-1%	1%	18%	0%	25%	13%	/
NC(=O)c1ccsc1NC(=O)c1ccc([N+](=O)[O-])o1	?	45µM*	-17%	79µM*	/	50µM*	?
COc1cc(/C=C/c2cc(C(F)(F)F)[nH]c(=O)n2)cc(OC)c1OC	1%	8%	-5%	-5%	-28%	?	/
CCOC(=O)/C=C(\C)Sc1cc(O)c2ccccc2c1O	?	28µM*	?	11%	35µM*	?	/	GALK confirm=30µM*;GALK redox cs=19µM*;HEK293 tox=?
Cc1ccc(NC(=O)CSC2=C(C#N)C(c3ccco3)CC(=O)N2)cc1 (stereo not drawn)	/	?	-2%	-14%	0%	6%	/
CCc1cnc2ccccc2c1/C=C/c1ccc(N(C)C)cc1	/	/	/	-20%	/	-15%	/
Cc1ccccc1NC(=O)C1CCN(S(=O)(=O)c2c(C)noc2/C=C/c2ccco2)CC1	/	8%	/	4%	41%	-12%	/
C/C(=N\NC(=O)c1cc(O)ccc1O)c1cccc(NC(=O)c2cccc(Cl)c2)c1	/	?	13%	79µM*	?	?	?
Cc1cccc(NC(=S)NC(=O)/C=C/c2ccco2)c1	-27%	50µM*	-11%	79µM*	32µM*	20µM*	?
Nc1ccc(C(CC(=O)O)n2cccc2)cc1 (stereo not drawn)	/	25µM*	?	45µM*	?	40µM*	34*
CCOc1cc(/C=C2\SC(=S)N(C(C(=O)O)c3ccccc3)C2=O)ccc1O (stereo not drawn)	-12%	?	12%	?	?	28µM*	/	Pol kappa inh-2=42*
SMILES	L3MBTL1 block	Pol eta inh-1	APE1 inh	Pol kappa inh-1	Pol beta inh	Pol iota inh	Pol eta inh-2	others
CCCCN(CCC(=O)O)c1ccc(/C=C/c2ccnc3ccccc23)cc1	/	/	/	-5%	/	17%	/
COc1ccccc1NC(=O)CSc1nccc(=O)[nH]1	6%[11.4 µM]	-18%	-1%	-3%	-21%	16%	/
COc1ccc(Cl)cc1NC(=O)Cn1ncc2c3ccccc3n(Cc3ccccc3)c2c1=O	/	-6%	/	-4%	7%	-12%	/
Cc1ccc2[nH]c(C(=O)N3CCN(C(c4ccccc4)c4ccccc4)CC3)cc2c1	-5%	-23%	1%	-2%	3%	72%	/
Cc1ccc2c(c1)CC(C)N2S(=O)(=O)c1nnc(NC(=O)CC(C)C)s1 (stereo not drawn)	/	-7%	14%	3%	14%	5%	/
O=c1c(O[C@@H]2O[C@H](CO)[C@@H](O)[C@H](O)[C@H]2O)c(-c2ccc(O)cc2)oc2cc(O)cc(O)c12	0%	4%	?	-25%	/	?	/
CC1C/C(=C/c2ccncc2)C(=O)/C(=C/c2ccncc2)C1 (stereo not drawn)	/	32µM*	2%	3%	3%	?	76*
CCOC(=O)OCC1OC(c2cc(C)cc(C)c2)C=CC1OC(=O)OCC (stereo not drawn)	/	/	-6%[12.4 µM]	/	/	/	/
CC(=O)C(=Cc1ccc(C(=O)O)cc1)C(C)=O	?	40µM*	?	?	?	?	?
Cc1ccc(/C=N/Nc2ccc(C(=O)O)cc2)s1	?	40µM*	-2%	-26%	?	?	48*	Pol kappa inh-2=?

Source: PubChem BioAssay (National Center for Advancing Translational Sciences (NCATS))
